KCNQ2 block: blocks the rat KCNQ2 potassium channel; O88943; actives 1.1% (n = 310,000); B-score at 10 µM; CHO-K1 KCNQ2, FluxOR thallium flux, 20 min; active compounds read low;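 active = fluorescence ratio B-score at most minus 3 library SDs, with starting brightness B-score within 2 library SDs, cut at about -5.5 in these data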
Target sequence (O88943 whole entry, looked up): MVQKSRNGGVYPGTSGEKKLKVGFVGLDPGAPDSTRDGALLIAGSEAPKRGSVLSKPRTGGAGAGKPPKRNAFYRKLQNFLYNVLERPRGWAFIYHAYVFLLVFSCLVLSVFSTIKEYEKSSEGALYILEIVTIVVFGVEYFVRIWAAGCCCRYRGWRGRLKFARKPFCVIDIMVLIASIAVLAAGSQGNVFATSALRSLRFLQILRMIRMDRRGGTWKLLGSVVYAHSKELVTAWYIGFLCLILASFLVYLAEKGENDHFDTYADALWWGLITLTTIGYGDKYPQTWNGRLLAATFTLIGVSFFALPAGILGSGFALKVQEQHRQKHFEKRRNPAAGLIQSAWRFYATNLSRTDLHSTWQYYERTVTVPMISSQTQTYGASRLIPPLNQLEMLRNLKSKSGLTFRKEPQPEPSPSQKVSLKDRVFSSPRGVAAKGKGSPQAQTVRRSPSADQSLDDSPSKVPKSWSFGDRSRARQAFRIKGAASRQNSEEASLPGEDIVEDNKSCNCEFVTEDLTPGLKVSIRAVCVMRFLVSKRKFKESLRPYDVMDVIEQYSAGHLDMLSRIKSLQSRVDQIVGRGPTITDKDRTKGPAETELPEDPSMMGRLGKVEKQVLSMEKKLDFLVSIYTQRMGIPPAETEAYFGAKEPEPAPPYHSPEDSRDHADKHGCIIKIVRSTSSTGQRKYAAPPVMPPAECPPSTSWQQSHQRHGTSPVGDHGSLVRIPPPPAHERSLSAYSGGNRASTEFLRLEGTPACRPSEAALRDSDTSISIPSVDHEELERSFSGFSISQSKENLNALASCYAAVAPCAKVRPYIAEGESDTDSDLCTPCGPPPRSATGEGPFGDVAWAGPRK
KCNQ2 enhance: KCNQ2 (rat) channel potentiation; CHO-K1 KCNQ2, FluxOR thallium flux fluorescence; active compounds read high; B-score at 10 µM; actives 0.54% (n = 310,000); AID 2239; O88943;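 active = fluorescence ratio B-score at least 3 SD of library B-scores, with initial fluorescence B-score within 3 of them, cut at about 5.3 in these data; same plate scores as AID 2156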;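 also: B-score of peak minus minimum over baseline fluorescence ratio after K+ and Tl+ stimulus; positive B-score means potentiation of KCNQ2 with more thallium influx and brighter signal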
The depositor's hits bear a star. A selection: hits, their analogues and other compounds. The true share with any hit is near 1.6%.

How did Cc1ccc(C)c(S(=O)(=O)N2CCN(C(=O)CSc3ccccc3)CC2)c1 do in these assays?
KCNQ2 block: inactive; KCNQ2 enhance: 0.25

How did c1ccc(Cc2nn3c(C4COc5ccccc5O4)nnc3s2)cc1 (centres undefined) do in these assays?
KCNQ2 block: inactive

How did Cc1cc(OC2CCCCC2)nc(-c2ccccc2O)n1 do in these assays?
KCNQ2 block: -5.8*; KCNQ2 enhance: -5.8

What do the screens show for `Cc1cccc(C(=O)OCc2cncs2)c1`?
KCNQ2 block: inactive

How did CCCOc1ccc(C2C(C(=O)c3cc4ccccc4o3)=C(O)C(=O)N2c2cc(C)on2)cc1OC (centres undefined) do in these assays?
KCNQ2 block: inactive; KCNQ2 enhance: 0.17

Results for Cc1c(CCOC(=O)C2C3CC4CC(C3)CC2C4)sc[n+]1CC(=O)c1ccc(Br)cc1 (centres undefined) ?
KCNQ2 block: -7.2*; KCNQ2 enhance: -7.2

How did Cc1ccc(/C=N/N2C(=S)SC(C)(C)C2N(O)C(=O)Nc2ccc([N+](=O)[O-])cc2)cc1 (centres undefined) do in these assays?
KCNQ2 block: inactive

Results for O=C(O)CCCC(=O)Nc1ccccc1Oc1ccccc1 ?
KCNQ2 block: inactive

How did CCN(C(=O)c1cc2c(=O)[nH]c3ccc(C)cc3c2s1)c1ccccc1F do in these assays?
KCNQ2 block: inactive; KCNQ2 enhance: 13*

Results for Cc1cccnc1Nc1nc(-c2ccc(F)cc2)cs1 ?
KCNQ2 block: -7.2*; KCNQ2 enhance: -7.2

How did CC(=O)N1CCN(c2ccccc2NC(=O)COc2cc(C)ccc2C(C)C)CC1 do in these assays?
KCNQ2 block: -7.8*; KCNQ2 enhance: -7.8

What do the screens show for `CSc1nc(Cl)c(Cc2ccc(OC(C)C)cc2)c(N(C)C)n1`?
KCNQ2 block: -6*; KCNQ2 enhance: -6

What do the screens show for `CCN(CC)c1ccc(C(=O)OCC(=O)Nc2ccccc2-c2ccccc2)cc1`?
KCNQ2 block: -6.5*; KCNQ2 enhance: -6.5

What do the screens show for `Cc1cc(C)cc(N(CC(=O)N2CCN(c3ccccc3)CC2)S(=O)(=O)c2c(C)noc2C)c1`?
KCNQ2 block: -6.5*; KCNQ2 enhance: -6.5

What do the screens show for `COCCCNc1nc2c(c(=O)[nH]c(=O)n2C)n1CC(O)COc1ccccc1` (centres undefined)?
KCNQ2 block: inactive; KCNQ2 enhance: 1.3

How did CCCCOC(=O)/C=C/c1ccc(OC(=O)OC)c(OC(=O)OC)c1 do in these assays?
KCNQ2 block: inactive; KCNQ2 enhance: 0.61

Results for Cc1cc2cccc(C)c2nc1SCC(=O)NCC1CCCO1 (centres undefined) ?
KCNQ2 block: inactive; KCNQ2 enhance: 0.98

How did COc1ccc(-c2noc(-c3ccccc3-c3ccccc3)n2)cc1 do in these assays?
KCNQ2 block: -6.6*; KCNQ2 enhance: -6.6

What do the screens show for `CCOC(=O)N1CCC(N2C(=O)c3ccccc3C2Nc2ccccc2C)CC1` (centres undefined)?
KCNQ2 block: inactive

Results for CCOC(=O)c1cc(CC)sc1NC(=O)Cc1ccccc1 ?
KCNQ2 block: -5.7*; KCNQ2 enhance: -5.7

What do the screens show for `CCCCOc1ccc(C(=O)N(CC)CC(=O)NCc2cccs2)cc1`?
KCNQ2 block: inactive

How did CCNc1nc(OCC)nc(N2CCC(Cc3ccccc3)CC2)n1 do in these assays?
KCNQ2 block: inactive

How did O=C1OCCC1Sc1nc2ccccc2c(=O)n1-c1ccc(F)cc1 (centres undefined) do in these assays?
KCNQ2 block: inactive

What do the screens show for `CN(CCCCOc1ccc(F)cc1)Cc1ccccc1`?
KCNQ2 block: inactive; KCNQ2 enhance: 1

How did N#CC1=C(N)N2C(=C(C#N)C13CCCC3)Nc1ccccc12 do in these assays?
KCNQ2 block: inactive; KCNQ2 enhance: 0.13

What do the screens show for `O=C(CC1C(=O)NCCN1CC1CCCCC1)NCc1cccc(F)c1F` (centres undefined)?
KCNQ2 block: inactive; KCNQ2 enhance: 0.1

Results for CCCCNC(=S)N/N=C/C1=CCC2CC1C2(C)C (centres undefined) ?
KCNQ2 block: inactive; KCNQ2 enhance: 5.4*

What do the screens show for `CC(C)(C)NC(=O)CSc1nnc(-c2ccncc2)n1Cc1ccccc1`?
KCNQ2 block: inactive; KCNQ2 enhance: 1.8

How did COc1cc2c(cc1OC)CN(c1ccc(-c3ccccc3OC)nn1)CC2 do in these assays?
KCNQ2 block: inactive

What do the screens show for `C=CCc1cc(Cl)ccc1OCCCNC(C)C`?
KCNQ2 block: inactive; KCNQ2 enhance: 0.39

Results for COc1ccc(Cl)cc1-c1csc(N)n1 ?
KCNQ2 block: inactive; KCNQ2 enhance: 0.95

How did C/C(=N\Nc1cccc(Cl)c1)C1(C)N(O)C(C)(C)C(c2ccco2)=[N+]1[O-] (centres undefined) do in these assays?
KCNQ2 block: -6.4*; KCNQ2 enhance: -6.4

How did CCCCCCCCn1c(=O)c(C(=O)OC)c(N)c2ccccc21 do in these assays?
KCNQ2 block: inactive

Results for O=C(CSc1ccccc1)NCc1ccccc1 ?
KCNQ2 block: inactive

Results for CN(C(=O)c1ccc(COc2ccccc2Br)o1)c1ccccc1 ?
KCNQ2 block: -6.2*; KCNQ2 enhance: -6.2

How did CCN(CC)C(=O)c1oc2ccc(S(=O)(=O)N3CC(C)CC(C)C3)cc2c1C (centres undefined) do in these assays?
KCNQ2 block: inactive

What do the screens show for `CSc1ccc(CN2CCc3c([nH]c4ccccc34)C2)cc1`?
KCNQ2 block: inactive; KCNQ2 enhance: 0.01

How did O=C(Nn1cnnc1)c1csc2ccccc12 do in these assays?
KCNQ2 block: inactive

What do the screens show for `OCc1cn(-c2ccccc2)nc1-c1ccc(-c2nn(-c3ccccc3)cc2CO)cc1`?
KCNQ2 block: inactive; KCNQ2 enhance: 0.53

What do the screens show for `O=c1nc(SCc2c(F)cccc2Cl)nc(-c2ccc(Cl)cc2)[nH]1`?
KCNQ2 block: inactive; KCNQ2 enhance: 2.9

What do the screens show for `O=C(O)CCCNC(=O)Nc1ccccc1`?
KCNQ2 block: inactive; KCNQ2 enhance: 0.71

Results for CC(C)(C)NC(=O)COC(=O)C1c2ccccc2Oc2ccccc21 ?
KCNQ2 block: -5.7*; KCNQ2 enhance: -5.7

What do the screens show for `COc1cccc(NC(=O)Cn2cc3c(n2)CCCCC3)c1`?
KCNQ2 block: -6.5*; KCNQ2 enhance: -6.5

Results for COc1ccc(/C=C2/S/C(=N/S(=O)(=O)Cc3ccccc3)NC2=O)cc1OC ?
KCNQ2 block: inactive; KCNQ2 enhance: 0.02

How did COC(=O)c1ccc(NC(=O)C2CC3CCC2C3)cc1 (centres undefined) do in these assays?
KCNQ2 block: inactive; KCNQ2 enhance: 1.2

What do the screens show for `Cc1ccc(C2(CCNC(C)c3cccs3)CCOC(C(C)C)C2)cc1` (centres undefined)?
KCNQ2 block: inactive

What do the screens show for `C/C=C/C(=O)OCC(=O)Nc1cc([N+](=O)[O-])ccc1Cl`?
KCNQ2 block: inactive; KCNQ2 enhance: 0.17

What do the screens show for `Cc1ccc(S(=O)(=O)N(C)C)cc1NC(=O)COC(=O)Cc1ccccc1F`?
KCNQ2 block: inactive; KCNQ2 enhance: 0.54

What do the screens show for `CN1C(=O)[C@@H]2[C@@H]3C[C@@H]([C@H]4ON=C(c5ccc(Cl)cc5Cl)[C@@H]34)[C@@H]2C1=O`?
KCNQ2 block: inactive

Results for COc1ccc(-c2csc(N(Cc3ccco3)C(=O)c3cccs3)n2)cc1 ?
KCNQ2 block: -6*; KCNQ2 enhance: -6

Results for Cc1ccccc1Cn1c(CN2CCc3ccccc3C2)nc2c1c(=O)n(C)c(=O)n2C ?
KCNQ2 block: -6.1*; KCNQ2 enhance: -6.1

How did CCc1ccc(OCC(=O)N2CCN(c3ccccn3)CC2)c(Br)c1 do in these assays?
KCNQ2 block: inactive; KCNQ2 enhance: 0.22

What do the screens show for `CCOC(=O)c1cc(C)sc1NC(=O)C(c1ccccc1)c1ccccc1`?
KCNQ2 block: -6*; KCNQ2 enhance: -6

Screening data as filed in PubChem.
